Values joined by “and” are separate entries in the source; they are usually repeats but may differ in a detail not shown here. Identical values can stand only once. Inconclusive results are not listed. A number with no mark means an inactive call. Active and inactive are the calls of the source. The call rests on the fitted dose curve; in most records, active means well fitted curve in the direction sought with a large enough effect; inconclusive means small, poorly fitted or top-dose-only effect, or another doubt; inactive means no such curve, though single readings can be large; an effect the other way counts as inactive or inconclusive.

One assay relates to CRL-7250. The assay is described as follows: Cytotoxic Profiling of Annotated Libraries Using Quantitative High-Throughput Screening (AID 1296008). Further: nearly all actives have a fitted effect of over 60% in size. On max response: on the % scale 0 is the no-effect control and ±100 the full control effect. As to conditions: Five cell lines viability, CellTiter-Glo ATP luminescence, 48-72 h; max response: hits give low values. An outline of the steps:
(§1)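 Compounds were pin-transferred onto cells and incubated 48 or 72 hr at 37 degree Celsius, 95% humidity. CellTiter-Glo was added, plates sat 10 min at room temperature, then ATP-coupled luminescence was imaged as the viability read-out.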
On the technique in general: ATP-based viability assays read luminescence as a measure of living cells.

In a further assay the test system is HEK293. The description is as above. As to conditions: Five cell lines viability, CellTiter-Glo ATP luminescence, 48-72 h; max response: hits give low values. An outline of the steps:
as §1

Assay [1] relates to HaCat. Described as above. As to conditions: Five cell lines viability, CellTiter-Glo ATP luminescence, 48-72 h; max response: hits give low values. An outline of the steps: as §1
The subject of the next assay is KB-3-1. The assay is described as above. As to conditions: Five cell lines viability, CellTiter-Glo ATP luminescence, 48-72 h; max response: hits give low values. An outline of the steps: as §1
Assay [2] relates to NIH3T3. Described as above. As to conditions: Five cell lines viability, CellTiter-Glo ATP luminescence, 48-72 h; max response: hits give low values. An outline of the steps: as §1
Assay [3] deals with HACAT. The assay is described as follows: qHTS assay to identify novel small-molecules to repurpose for Merkel cell carcinoma treatment (AID 1296009). Further: nearly all actives have a fitted effect of over 60% in size. Further: potency means the concentration at half of the fitted maximal effect. As to conditions: MCC and control cell lines, CellTiter-Glo viability, 72 h; at 44.8 µM (top of the series) unless noted. An outline of the steps:
(§2)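 Viability readout: ATP luminescence (CellTiter-Glo) after 72 hr drug exposure at 37 degree celsius. Dose-response format was 8 points for NPC and 11 points for MIPE; data normalized to in-plate controls.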
(In general: Quantitative high-throughput screening tests each substance at several concentrations.)

The next assay relates to HEK293T. The assay is described as above. As to conditions: MCC and control cell lines, CellTiter-Glo viability, 72 h; at 44.8 µM (top of the series) unless noted. An outline of the steps:
as §2

Another assay relates to MCC-13. The description is as above. As to conditions: MCC and control cell lines, CellTiter-Glo viability, 72 h; series mostly up to 46 µM. An outline of the steps:
as §2

Another assay concerns MCC-26. Described as above. As to conditions: MCC and control cell lines, CellTiter-Glo viability, 72 h; series mostly up to 46 µM. An outline of the steps: as §2
A further assay relates to MKL-1. Described as above. As to conditions: MCC and control cell lines, CellTiter-Glo viability, 72 h; series mostly up to 46 µM. An outline of the steps:
as §2

Another assay concerns MKL-2. The description is as above. As to conditions: MCC and control cell lines, CellTiter-Glo viability, 72 h; series mostly up to 46 µM. An outline of the steps: as §2
In assay [4] the test system is NIH3T3. The assay is described as above. As to conditions: MCC and control cell lines, CellTiter-Glo viability, 72 h; at 44.8 µM (top of the series) unless noted. An outline of the steps:
as §2

In a further assay the test system is UISO. Described as above. As to conditions: MCC and control cell lines, CellTiter-Glo viability, 72 h; series mostly up to 46 µM. An outline of the steps:
as §2

A further assay deals with WaGa. Described as above. As to conditions: MCC and control cell lines, CellTiter-Glo viability, 72 h; series mostly up to 46 µM. An outline of the steps:
as §2

The next assay relates to C33A. Put plainly: Primary qHTS to identify gynecologic anti-cancer compounds using libraries of approved drugs and bioactive compounds (AID 1345084). Further: on the % scale 0 is the no-effect control and ±100 the full control effect; nearly all actives have a fitted effect of over 55% in size. As to conditions: Gynecologic cancer cell panel viability, ATPlite luminescence, 48 h; series mostly up to 57.5 µM. An outline of the steps:
(§3)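 Cells, 1,000 per well, were allowed to settle for 16 h at 37 C before compound addition. Five concentrations were tested for 48 h, and viability was read by ATPlite luminescence after 15 min at room temperature.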

For another assay, the system named is CAOV3. Described as above. As to conditions: Gynecologic cancer cell panel viability, ATPlite luminescence, 48 h; series mostly up to 57.5 µM. An outline of the steps:
as §3

In another assay the test system is CASKI. The assay is described as above. As to conditions: Gynecologic cancer cell panel viability, ATPlite luminescence, 48 h; series mostly up to 57.5 µM. An outline of the steps:
as §3

The test system of a further assay is Es-2. The description is as above. As to conditions: Gynecologic cancer cell panel viability, ATPlite luminescence, 48 h; series mostly up to 57.5 µM. An outline of the steps: as §3
Another assay relates to TAB165. Put plainly: qHTS profiling for inhibitors of Plasmodium falciparum proliferation (AID 504749). Further: nearly all actives have a fitted effect of over 60% in size. Further: potency means the concentration at half of the fitted maximal effect. As to conditions: P. falciparum in erythrocytes, SYBR Green DNA, 72 h; series mostly up to 28.7 µM. An outline of the steps: (§4)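 Quantitative HTS: compounds pinned into medium, infected erythrocytes added (0.3% parasitemia, 2.5% hematocrit), 72 h culture at 37 C under 5% CO2. Saponin/Triton lysis with SYBR Green I, overnight RT, then fluorescence read.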

Another assay relates to W2. The assay is described as above. As to conditions: P. falciparum in erythrocytes, SYBR Green DNA, 72 h; series mostly up to 28.7 µM. An outline of the steps:
as §4

As for `O=C(O)[C@H](O)c1ccccc1`, the figures for the max response in the assay with CRL-7250 and in the assay on KB-3-1 were -7.55% and 5.08%, respectively. Besides, the result in the assay with HEK293, with HaCat [1], in the assay on NIH3T3 [2], with HACAT [3], with HEK293T and with NIH3T3 [4] was inactive. The Potency entry in the assay on MCC-13, in the assay with MCC-26, in the assay with MKL-1, in the assay on MKL-2, in the assay on UISO and in the assay on WaGa was “inactive” throughout. For the same compound, the Potency result in the assay on C33A, in the assay with CAOV3, with CASKI and in the assay on Es-2 was “inactive” each time.

As to `Cn1c(=O)c2c(ncn2CC2OCCO2)n(C)c1=O`, the Potency entry in the assay with TAB165, with W2, with MCC-13, with MCC-26, in the assay with MKL-1 and in the assay on MKL-2 was “inactive” each time. Also, the Potency result in the assay on UISO, in the assay with WaGa, in the assay with C33A, with CAOV3, in the assay with CASKI and with Es-2 was “inactive” in each case. Further, the max response is -4.54% and 1.94% in the assay with CRL-7250; -3.76% in the assay on HaCat [1]; 6.93% and 8.78% with KB-3-1; 0.911% with NIH3T3 [2]. Also, the compound was classed as inactive with HEK293, in the assay with HaCat [1], in the assay with NIH3T3 [2], in the assay with HACAT [3], in the assay on HEK293T and in the assay with NIH3T3 [4].

As for `Cc1cccc(Nc2cc(Cl)nc(SCC(=O)O)n2)c1C`, the Potency result in the assay on TAB165, with W2, with MCC-13, in the assay on MCC-26, in the assay on MKL-1 and with MKL-2 was “inactive” each time. In addition, the Potency entry in the assay with UISO, in the assay on WaGa, with C33A, in the assay on CAOV3, with CASKI and in the assay on Es-2 was “inactive” each time. In addition, the max response with CRL-7250 is 0.443% and 0.95%; in the assay on HEK293 it was 1.85% and -1.17%; in the assay on HaCat [1], 1.74%; with KB-3-1, 6.42% and 8.75%; in the assay on NIH3T3 [2] it was -16.8% and 0.675%. In addition, the call with HaCat [1] and in the assay with HACAT [3] was inactive.

Consider `CCCCC(CC)COC(=O)c1ccccc1O` (stereo not given), for which the Potency result in the assay on TAB165, with W2, in the assay on MCC-13, in the assay with MCC-26, in the assay with MKL-1 and in the assay with MKL-2 was “inactive” each time. The Potency entry in the assay on UISO, in the assay with WaGa, in the assay with C33A, in the assay with CAOV3, in the assay with CASKI and with Es-2 was “inactive” throughout. Further, the max response with CRL-7250 was -6.25%; in the assay on KB-3-1, -6.97%. Moreover, the compound was classed as inactive in the assay with HEK293, with HaCat [1], in the assay with NIH3T3 [2], with HACAT [3], with HEK293T and in the assay on NIH3T3 [4].

As to `CC(C)(C)C(=O)C(Oc1ccc(Cl)cc1)n1ccnc1` (stereo not given), the Potency in the assay on TAB165 is 7.08 µM (active); with W2, 6.01 µM (active); with UISO, 11.9 µM (active). Further, the max response in the assay with CRL-7250 is -7.22%; in the assay with HaCat [1], -9.75%; in the assay on KB-3-1, -11% and -12.3%; with NIH3T3 [2], -7.83%. Moreover, the outcome in the assay with CRL-7250, with HEK293, in the assay on HaCat [1], in the assay with NIH3T3 [2], with HACAT [3] and in the assay on HEK293T was inactive. Also, the call in the assay with NIH3T3 [4] was inactive. Further, the Potency result in the assay with MCC-13, in the assay with MCC-26, in the assay with MKL-1, in the assay with MKL-2, in the assay with WaGa and in the assay with C33A was “inactive” throughout. Also, the Potency result in the assay on CAOV3, in the assay with CASKI and in the assay on Es-2 was “inactive” throughout.

Consider `COc1ccc(Cl)cc1C(=O)NCCc1ccc(S(=O)(=O)NC(=O)NC2CCCCC2)cc1`, for which the Potency entry in the assay with TAB165, in the assay with MCC-13, in the assay with MKL-1, with MKL-2, in the assay with UISO and in the assay with WaGa was “inactive” in each case. In addition, the Potency entry in the assay with C33A, in the assay on CAOV3, with CASKI and in the assay with Es-2 was “inactive” each time. Further, the max response in the assay on CRL-7250 was -1.35% and -10.9%; in the assay on HEK293 it was -12.8%; in the assay on HaCat [1], 2.84% and -12.6%; with KB-3-1 it was -9.53%; in the assay with NIH3T3 [2], -5.68% and -4.29%. The result in the assay on HEK293, in the assay with KB-3-1 and in the assay with HEK293T was inactive.

For the compound `CN1CCOC(c2ccccc2)c2ccccc2C1` (stereo not given), the max response in the assay with CRL-7250 was 2.8%; with HEK293 it was -2.69%; with HaCat [1], -15.1% and -5.19%; in the assay on KB-3-1 it was -9.99% and 4.82%; in the assay on NIH3T3 [2], 2.98%. The outcome with CRL-7250, with HEK293, in the assay with NIH3T3 [2], in the assay with HEK293T and with NIH3T3 [4] was inactive. Moreover, the Potency entry in the assay with MCC-13, in the assay with MKL-1, with MKL-2, in the assay on UISO, with WaGa and with C33A was “inactive” in each case. For the same compound, the Potency entry in the assay with CAOV3, with CASKI and with Es-2 was “inactive” throughout.

On to `C[C@]12CC[C@@H]3c4ccc(O)cc4CC[C@H]3[C@@H]1CC[C@@H]2OC(=O)CCC1CCCC1`, for which the max response in the assay on CRL-7250 is -19.6%; in the assay on HEK293, -8.4%; with KB-3-1, -5.64% and 15.4%; in the assay with NIH3T3 [2], 2.8%. The compound was classed as inactive with CRL-7250, in the assay on HaCat [1] and with HACAT [3]. In addition, the Potency result with MCC-13, with MCC-26, in the assay on MKL-1, in the assay with MKL-2, in the assay on UISO and with WaGa was “inactive” in each case. The Potency result with C33A, with CAOV3, in the assay with CASKI and in the assay with Es-2 was “inactive” throughout.

`CC(C)(C(=O)O)c1ccc(C(O)CCCN2CCC(C(O)(c3ccccc3)c3ccccc3)CC2)cc1` (stereo not given): the max response in the assay on CRL-7250 was -9.99%; in the assay with HEK293 it was 4.11%; with KB-3-1 it was -2.58% and -5.29%. Besides, the call with CRL-7250, in the assay on HEK293, in the assay on HaCat [1], with NIH3T3 [2], in the assay on HACAT [3] and in the assay on HEK293T was inactive. Besides, in the assay on NIH3T3 [4], the call was inactive. Also, the Potency entry with MCC-13, in the assay with MCC-26, in the assay on MKL-1, in the assay on MKL-2, in the assay on UISO and with WaGa was “inactive” each time. Also, the Potency entry in the assay with C33A, with CAOV3, in the assay with CASKI and in the assay with Es-2 was “inactive” each time.

Take `CC(=O)NC(Cc1ccccc1)C(=O)O` (stereo not given): the Potency result with TAB165, in the assay with MCC-13, in the assay with MCC-26, in the assay on MKL-1, with MKL-2 and in the assay with UISO was “inactive” throughout. Also, the Potency result with WaGa, with C33A, with CAOV3, in the assay with CASKI and in the assay on Es-2 was “inactive” throughout. Besides, the max response in the assay on CRL-7250 is 2.75%; in the assay on HEK293, 1.21% and -5.41%; in the assay with HaCat [1], -9.27%; in the assay with KB-3-1, 1.12% and 4.36%; in the assay on NIH3T3 [2] it was 0.258% and -10.1%. Further, the call in the assay with CRL-7250 and with HaCat [1] was inactive. Further, the outcome in the assay on HACAT [3] is “inactive [at 92 µM]”.

The record behind these values is PubChem BioAssay (NCATS).
